Results as given in PubChem BioAssay (NCATS).
Results filed as inconclusive are left out. A call without a number means that no potency is given here. Active and inactive are the calls of the source. Calls come from the whole dose curve.

Assay: Validation screen for inhibitors of Lassa infection (AID 463096)
Conditions: Lassa virus infection, cell-based; series mostly up to 46.1 µM

Structure (SMILES)	Potency
CN1CCc2c(cc(O)c(O)c2Cl)C(c2cccc(Cl)c2)C1 (stereo unspecified)	inactive
CN1C2CC(OC(=O)C(CO)c3ccccc3)CC1C1OC12 (stereo unspecified)	inactive
NC(=S)NCCCC(N)C(=O)O (stereo unspecified)	inactive
NC(=S)c1ccc[n+]([C@@H]2O[C@@H](COP(=O)([O-])OP(=O)(O)OC[C@H]3O[C@@H](n4cnc5c(N)ncnc54)[C@H](OP(=O)(O)O)[C@H]3O)C(O)C2O)c1 (stereo partly specified)	inactive
CCCC1O[C@@H]2C[C@H]3[C@@H]4CCC5=CC(=O)C=C[C@]5(C)C4[C@@H](O)C[C@]3(C)[C@]2(C(=O)CO)O1 (stereo partly specified)	inactive
Nc1ncnc2c1nc(Br)n2C1O[C@H]2COP(=O)(O)O[C@@H]2C1O (stereo partly specified)	inactive
CC(O)[C@@H](O)[C@H]1CNc2nc(N)[nH]c(=O)c2N1 (stereo partly specified)	inactive
NC(CCC(=O)NCS(=O)(=O)O)C(=O)O (stereo unspecified)	inactive
CC(=O)SC1CC2=CC(=O)CC[C@]2(C)C2CC[C@@]3(C)[C@@H](CC[C@@]34CCC(=O)O4)C12 (stereo partly specified)	inactive
COc1cc(=O)n(C)c2c(OCC(O)C(C)(C)O)cccc12 (stereo unspecified)	inactive
C/C=C1\C(=O)CC2C3CCC4=CC(=O)CC[C@]4(C)C3CC[C@]12C (stereo partly specified)	inactive
CCCCC#Cc1nc(N)c2ncn([C@@H]3O[C@H](C(=O)NCC)[C@@H](O)[C@H]3O)c2n1	inactive
Cc1cn([C@H]2C[C@@H](N=[N+]=[N-])[C@@H](CO)O2)c(=O)[nH]c1=O	inactive
CC(N)=NCCCC(N)C(=O)O (stereo unspecified)	inactive
OC[C@H]1O[C@@H](n2cnc3c(NC4CCCC4)ncnc32)[C@H](O)[C@H]1O	inactive
O=[N+]([O-])c1ccc(CSc2ncnc3c2ncn3[C@@H]2O[C@H](CO)[C@H](O)[C@H]2O)cc1	inactive
CC(C)C1NC(=O)[C@H](CCCCN)NC(=O)[C@@H](Cc2c[nH]c3ccccc23)NC(=O)[C@H](Cc2ccc(O)cc2)NC(=O)[C@H](C)N(C)C(=O)[C@H](Cc2ccccc2)NC1=O (stereo partly specified)	inactive
C[C@@H](Oc1ccc(Oc2cnc3ccc(Cl)cc3n2)cc1)C(=O)O	inactive
CN=C(N)NCCCC(N)C(=O)O (stereo unspecified)	inactive
Nc1ncnc2c1nc(Sc1ccc(Cl)cc1)n2[C@H]1O[C@@H]2COP(=O)(O)O[C@H]2[C@@H]1O	inactive
Nc1ncnc2c1ncn2[C@@H]1O[C@H](CO)[C@H](O)[C@H]1O	inactive
CC(=O)O[C@]1(C(C)=O)CC[C@H]2C3C=C(Cl)C4=CC(=O)[C@@H]5C[C@H]5[C@]4(C)C3CC[C@@]21C (stereo partly specified)	inactive
C[C@]12C[C@H](O)C3[C@@H](CCC4=CC(=O)CC[C@@]43C)[C@@H]1CC[C@@H]2C(=O)CO (stereo partly specified)	inactive
CCCCCCCCCCCCC/C=C/[C@@H](O)[C@@H](N)CO	inactive
O=C(O)CC[C@H](NC(=O)c1ccccc1C(=O)O)C(=O)O	inactive
COc1ccc(CCNC[C@@H](O)c2ccc(O)cc2)cc1OC	inactive
